Data taken from PubChem BioAssay AID1159580 (chemical genetic matrix, 2015).
Among all 5,500 compounds or so, about 2,000 (36%) were called active. About 18% were inconclusive and are not listed. Cut-off read from the data, not from the text of the source: active = normalized growth mostly below about 0.91 (no sharp cut-off); inconclusive = no clear call, values can overlap the other calls; inactive = mostly above about 0.92. The list shows a part of the results.

Test: chemical genetic growth profiling, strain panel (AID 1159580);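 note: tested at 20 µM; growth read once vehicle control cultures reached saturation at 30 °C; 1 = growth at the plate median or of vehicle wells; lower values mean less growth of the strain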
Conditions: S. cerevisiae deletion strains, growth OD

Measured: normalized growth

O=C1c2ccccc2-c2cccc3cccc1c23
active: locus YAL026C, strain drs2, active compounds read low 0.896 | locus YBL061C, strain skt5, active compounds read low 0.88 | locus YBR009C, strain hhf1, active compounds read low 0.849 | locus YBR023C, strain chs3, active compounds read low 0.855 | locus YBR231C, strain swc5, active compounds read low 0.78 | locus YBR279W, strain paf1, active compounds read low 0.884 | locus YCL011C, strain gbp2, active compounds read low 0.874 | locus YCL016C, strain dcc1, active compounds read low 0.823 | locus YCL061C, strain MRC1, active compounds read low 0.867 | locus YCL069W, strain vba3, active compounds read low 0.924 | locus YDR137W, strain rgp1, active compounds read low 0.756 | locus YDR195W, strain ref2 1.44 [resistant] | locus YDR392W, strain spt3, active compounds read low 0.483 | locus YER155C, strain BEM2 (second series), active compounds read low 0.716 | locus YFR010W, strain ubp6, active compounds read low 0.833 | locus YGL173C, strain kem1, active compounds read low 0.853 | locus YGL240W, strain doc1, active compounds read low 0.868 | locus YGL253W, strain hxk2, active compounds read low 0.822 | locus YHR013C, strain ard1, active compounds read low 0.737 | locus YHR142W, strain chs7, active compounds read low 0.62 | locus YJL092W, strain hpr5, active compounds read low 0.899 | locus YJL095W, strain BCK1 (second series), active compounds read low 0.854 | locus YJL164C, strain tpk1, active compounds read low 0.868 | locus YJL166W, strain qcr8, active compounds read low 0.841 | locus YKL160W, strain elf1, active compounds read low 0.829 | locus YLL001W, strain dnm1, active compounds read low 0.89 | locus YLR027C, strain aat2, active compounds read low 0.875 | locus YLR221C, strain rsa3, active compounds read low 0.875 | locus YLR258W, strain gsy2, active compounds read low 0.9 | locus YLR262C, strain YPT6 (second series), active compounds read low 0.747 | locus YLR320W, strain mms22, active compounds read low 0.714 | locus YMR058W, strain fet3, active compounds read low 0.746 | locus YNL071W, strain lat1, active compounds read low 0.685 | locus YNL248C, strain rpa49, active compounds read low 0.677 | locus YOR070C, strain gyp1, active compounds read low 0.904 | locus YOR083W, strain WHI5, active compounds read low 0.786 | locus YOR106W, strain vam3, active compounds read low 0.693 | locus YOR270C, strain vph1, active compounds read low 0.341 | locus YOR290C, strain snf2, active compounds read low 0.856 | locus YPL051W, strain arl3, active compounds read low 0.739 | locus YPL078C, strain atp4, active compounds read low 0.787 | locus YPL106C, strain sse1, active compounds read low 0.74
inactive: locus YAL021C, strain ccr4, active compounds read low 0.946 | locus YAL030W, strain snc1, active compounds read low 0.954 | locus YBR171W, strain sec66, active compounds read low 0.964 | locus YCR088W, strain abp1, active compounds read low 1.01 | locus YDL005C, strain med2, active compounds read low 0.961 | locus YDL040C, strain nat1, active compounds read low 0.974 | locus YDR001C, strain nth1, active compounds read low 0.988 | locus YDR069C, strain doa4, active compounds read low 0.905 | locus YDR159W, strain sac3, active compounds read low 0.881 | locus YDR297W, strain sur2, active compounds read low 0.965 | locus YDR334W, strain swr1, active compounds read low 0.923 | locus YDR335W, strain msn5, active compounds read low 0.952 | locus YEL003W, strain gim4, active compounds read low 0.967 | locus YEL037C, strain rad23, active compounds read low 0.945 | locus YEL061C, strain CIN8 (second series), active compounds read low 0.953 | locus YER015W, strain faa2, active compounds read low 0.939 | locus YER016W, strain bim1, active compounds read low 0.977 | locus YER111C, strain swi4, active compounds read low 0.968 | locus YGL167C, strain pmr1, active compounds read low 0.97 | locus YGL227W, strain vid30, active compounds read low 0.99 | locus YHR027C, strain rpn1, active compounds read low 0.956 | locus YJL115W, strain asf1, active compounds read low 0.91 | locus YJL129C, strain trk1, active compounds read low 1.02 | locus YJL154C, strain vps35, active compounds read low 0.988 | locus YKR026C, strain gcn3, active compounds read low 0.965 | locus YKR091W, strain srl3, active compounds read low 0.977 | locus YLL026W, active compounds read low 0.932 | locus YLL041C, strain sdh2, active compounds read low 0.994 | locus YLR342W, strain FKS1, active compounds read low 0.966 | locus YLR357W, strain rsc2, active compounds read low 0.985 | locus YLR370C, strain arc18, active compounds read low 0.931 | locus YLR384C, strain iki3, active compounds read low 0.978 | locus YML120C, strain ndi1, active compounds read low 0.949 | locus YMR125W, strain sto1, active compounds read low 0.9 | locus YMR129W, active compounds read low 0.973 | locus YMR205C, strain PFK2, active compounds read low 0.935 | locus YMR231W, strain pep5, active compounds read low 0.954 | locus YNL209W, strain ssb2, active compounds read low 0.928 | locus YNL322C, strain KRE1 (second series), active compounds read low 0.966 | locus YNR049C, strain mso1, active compounds read low 0.986 | locus YOR001W, strain rrp6, active compounds read low 0.911 | locus YOR080W, strain dia2, active compounds read low 0.981 | locus YOR265W, strain rbl2, active compounds read low 0.967 | locus YPL240C, strain hsp82, active compounds read low 0.979
